# Assay results reported in PubChem BioAssay (NCI).
# The panel holds about 83,000 compounds, 20% with a hit somewhere; the sample as a whole holds those more often.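 The endpoint reported here, percent growth, reads 100 for growth as untreated, 0 for no net growth and -100 for all cells dead.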 Values without a mark were called inactive. The calls were made as follows: active = growth percent below 10; inactive = the rest.
# Test system: 786-0 renal
# Assay: NCI-60 one-dose screen, 48 h (100 = growth as untreated, 0 = no growth, -100 = all killed)
# Conditions: 10 µM unless noted
row,SMILES,growth
1,COc1cccc(N2CCN(C3=C(Cl)C(=O)c4ncccc4C3=O)CC2)c1,114%
2,Clc1ccc2[nH]cc(-c3cncn3CCc3ccc4c(c3)OCO4)c2c1,73.7%
3,CN1CCN(c2ccc(Nc3nc(NCCNS(=O)(=O)c4ccc5ccccc5c4)c4sccc4n3)cc2)CC1,56.3%
4,Cc1[nH]c(C(=O)Nc2ccc(C(=O)NCC3CCNCC3)cc2OC(C)C)c(Cl)c1Cl,79.8%
5,Nc1ncc(-c2ccc3ncnc(NCc4ccccc4)c3c2)cn1,31.3%
6,O=C(NNc1nc2cc(F)cc(F)c2n2cccc12)c1cccnn1,14.3%
7,CCCc1[nH]c(-c2cc(N)ccc2Cl)c2c1C(=O)CCCC2,91%
8,O=C(CSc1nnc(-c2ccc(Cl)cc2)n1-c1ccccc1)Nc1ccccc1Cl,42.1%
9,CN(C)S(=O)(=O)c1ccc(-c2nc(C(Cl)Cl)nc3cc(-c4ccc(F)cc4)nn23)cc1,72.6%
10,C1=CC(c2nn3c(-c4ccccc4)nnc3s2)=Cc2ccccc2O1,91.8%
11,COc1ccccc1N1CCN(C2=C(Cl)C(=O)c3ncccc3C2=O)CC1,107%
12,O=C(COc1ccc(/C=C2\C(=O)Nc3ccc(F)cc32)cc1)Nc1ccccc1,105%
